Among all 65,000 compounds or so, about 450 (0.69%) were called active. The entries come from a sample that favours actives as a whole. A number with no mark means an inactive call.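 The calls were made as follows: active = HER2 level under 5% of the carrier-only control; inconclusive = no clear call, values can overlap the other calls; inactive = the rest.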
Each molecule was assayed against Receptor tyrosine-protein kinase erbB-2 (Homo sapiens) (UniProt P04626) (assay: inhibitors of Her2 protein expression, primary screen, SKBR-3 cells, AlphaScreen, 66K library (AID 645;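 also: 100% = DMSO carrier and 0% = 500 nM PU-H71 HSP90 inhibitor; lower value means stronger loss of Her2 protein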)). Conditions: SKBR-3 HER2 protein level, 18-24 h, at 10 µM, active compounds read low.
Receptor tyrosine-protein kinase erbB-2 (Homo sapiens), sequence (P04626 whole entry, looked up): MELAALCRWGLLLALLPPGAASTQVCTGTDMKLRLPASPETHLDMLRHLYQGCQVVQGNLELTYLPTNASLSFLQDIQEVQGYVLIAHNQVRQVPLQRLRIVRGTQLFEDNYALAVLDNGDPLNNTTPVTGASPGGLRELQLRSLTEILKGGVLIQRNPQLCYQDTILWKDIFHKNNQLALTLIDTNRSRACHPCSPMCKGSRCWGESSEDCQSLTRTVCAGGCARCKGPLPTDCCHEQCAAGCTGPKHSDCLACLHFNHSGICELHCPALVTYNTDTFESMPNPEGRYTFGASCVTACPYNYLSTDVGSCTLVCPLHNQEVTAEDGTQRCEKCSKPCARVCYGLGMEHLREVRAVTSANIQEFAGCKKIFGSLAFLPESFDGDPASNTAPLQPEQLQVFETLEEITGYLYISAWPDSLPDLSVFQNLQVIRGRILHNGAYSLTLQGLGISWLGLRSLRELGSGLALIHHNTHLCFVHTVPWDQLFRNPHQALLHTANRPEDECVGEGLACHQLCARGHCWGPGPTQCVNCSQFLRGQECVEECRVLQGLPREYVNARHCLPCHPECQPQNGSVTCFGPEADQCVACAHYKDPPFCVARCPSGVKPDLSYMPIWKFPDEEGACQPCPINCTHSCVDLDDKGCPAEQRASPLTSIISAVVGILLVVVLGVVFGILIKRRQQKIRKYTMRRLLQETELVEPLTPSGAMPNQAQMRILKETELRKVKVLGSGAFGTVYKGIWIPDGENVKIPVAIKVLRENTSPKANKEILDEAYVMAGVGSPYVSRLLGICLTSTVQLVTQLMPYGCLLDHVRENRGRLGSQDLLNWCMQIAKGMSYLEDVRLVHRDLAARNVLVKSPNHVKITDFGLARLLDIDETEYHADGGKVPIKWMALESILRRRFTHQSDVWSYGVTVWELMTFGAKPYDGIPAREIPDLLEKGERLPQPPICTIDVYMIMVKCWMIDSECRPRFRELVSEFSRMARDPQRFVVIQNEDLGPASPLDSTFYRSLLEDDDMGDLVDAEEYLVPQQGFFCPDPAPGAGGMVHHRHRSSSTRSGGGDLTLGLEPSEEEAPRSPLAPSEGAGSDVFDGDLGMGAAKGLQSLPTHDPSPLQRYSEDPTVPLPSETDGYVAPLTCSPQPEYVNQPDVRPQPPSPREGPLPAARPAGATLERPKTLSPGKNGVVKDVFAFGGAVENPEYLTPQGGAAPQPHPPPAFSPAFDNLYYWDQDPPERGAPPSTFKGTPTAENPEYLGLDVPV

Question: For `c1ccc2cc3[nH]c(CN4CCCCC4)nc3cc2c1`, which HER2 level % of control is on record?
Answer: The HER2 level % of control was 96.1%.

Question: `CSc1cccc(NC(=O)CSc2ccccc2)c1` was tested. Which HER2 level % of control did it give?
Answer: The HER2 level % of control was 95.7%.

Question: With `CC(C)C(=O)N1CCN(CCN=CC2=C(O)CC(c3ccco3)CC2=O)CC1` (centres undefined) as the molecule, how does the HER2 level % of control read?
Answer: The HER2 level % of control was 116%.

Question: How did the HER2 level % of control turn out when `CC1(C)CC(=O)NC=C(c2ccccc2)C1` was run?
Answer: Its HER2 level % of control is -32.3% (active).

Question: `CCOC(=O)c1c(C)n(C)c2ccc(OC)c(NC(=O)CN3CCC4(CC3)OCCO4)c12` was tested. Which HER2 level % of control did it give?
Answer: Its HER2 level % of control is 34.4%.

Question: Which HER2 level % of control does the source give for `O=C(O)CN(Cc1ccco1)S(=O)(=O)c1ccccc1` here?
Answer: The HER2 level % of control was 110%.

Question: `COc1ccc(NC(C)=O)cc1NC(=O)CN1CCN(C2c3ccccc3-c3ccccc32)CC1` was tested. Which HER2 level % of control did it give?
Answer: Its HER2 level % of control is 71.4%.

Question: Which HER2 level % of control does the source give for `O.O.O.O=S(=O)([O-])OC[C@H]1O[C@@H](O[C@]2(COS(=O)(=O)[O-])O[C@H](OS(=O)(=O)[O-])[C@@H](OS(=O)(=O)[O-])[C@@H]2OS(=O)(=O)[O-])[C@H](OS(=O)(=O)[O-])[C@@H](OS(=O)(=O)[O-])[C@@H]1OS(=O)(=O)[O-].[Al]` here?
Answer: The HER2 level % of control was 102%.

Question: For `O=C(Cn1c(-c2ccccn2)nc2ccccc21)NCCN1CCOCC1`, which HER2 level % of control is on record?
Answer: The HER2 level % of control was 79.8%.

Question: For `COc1ccccc1N1CCN(C(=O)CN(Cc2ccc(Cl)cc2)S(C)(=O)=O)CC1`, which HER2 level % of control is on record?
Answer: The HER2 level % of control was 68.2%.

Question: `N#CC(C(N)=O)=C1CCC2(CC1)OCCCCO2` was tested. Which HER2 level % of control did it give?
Answer: Its HER2 level % of control is 93.5%.

Question: How did the HER2 level % of control turn out when `CCOC(=O)C1CCCN(C(=O)CN(c2ccc(OC)cc2)S(=O)(=O)c2c(C)noc2C)C1` (centres undefined) was run?
Answer: Its HER2 level % of control is 95.7%.

Question: With `CN(C)CCNC(=O)C(C(=O)c1ccccc1)n1ccccc1=O` (centres undefined) as the molecule, how does the HER2 level % of control read?
Answer: The HER2 level % of control was 99.7%.

Question: How did the HER2 level % of control turn out when `O=S(=O)(Nc1ccccc1N1CCOCC1)c1ccc(Cl)s1` was run?
Answer: The HER2 level % of control was 95.5%.

Question: With `COC(=O)CN(c1nc(C)c(Cl)c(OC)n1)S(=O)(=O)c1ccc(C)cc1` as the molecule, how does the HER2 level % of control read?
Answer: The HER2 level % of control was 103%.

Question: Which HER2 level % of control does the source give for `COc1ccc(N2CCN(CCNC(=O)c3nnc(Cc4c(F)cccc4Cl)o3)CC2)cc1` here?
Answer: The HER2 level % of control was 103%.

Question: How did the HER2 level % of control turn out when `COc1ccc(-c2nnc(SC(C)C#N)o2)cc1` (centres undefined) was run?
Answer: The HER2 level % of control was 127%.

Question: With `Cn1c(=O)c2cn(-c3cccc4ccccc34)cc2n(C)c1=O` as the molecule, how does the HER2 level % of control read?
Answer: Its HER2 level % of control is 94.5%.

Question: How did the HER2 level % of control turn out when `Cc1ccc(S(=O)(=O)N2CCC(C(=O)N[C@@H](C)C(=O)NCCc3ccccc3)CC2)cc1` was run?
Answer: Its HER2 level % of control is -21.9% (active).

Question: Which HER2 level % of control does the source give for `COc1cccc(NC(=O)C(C)Oc2ccccc2)c1` (centres undefined) here?
Answer: Its HER2 level % of control is 87.6%.

Question: Which HER2 level % of control does the source give for `Cc1ccccc1-n1c(SCC(=O)NCc2cccs2)nnc1-c1ccncc1` here?
Answer: The HER2 level % of control was 108%.

Question: How did the HER2 level % of control turn out when `Cc1cc(NC(=O)CN2CCCCC2C)nc2c1c(=O)oc1ccccc12` (centres undefined) was run?
Answer: The HER2 level % of control was 70%.

Question: `COc1ccc(-c2nnc(SC(=O)N3c4ccccc4Sc4ccccc43)o2)cc1` was tested. Which HER2 level % of control did it give?
Answer: The HER2 level % of control was -15.7% (active).

Question: `COc1ccccc1N1CCN(C(=O)c2ccc(S(=O)(=O)N3CCCCC3)cc2)CC1` was tested. Which HER2 level % of control did it give?
Answer: The HER2 level % of control was 135%.

Question: For `Cn1c(=O)c2c(nc(CN3CCOCC3)n2Cc2ccccc2)n(C)c1=O`, which HER2 level % of control is on record?
Answer: The HER2 level % of control was 75.7%.

Question: Which HER2 level % of control does the source give for `C/C(=C\C(=O)c1ccccc1)Nc1cccc(O)c1` here?
Answer: Its HER2 level % of control is 58.9%.

Question: How did the HER2 level % of control turn out when `CCCc1[nH]nc2c1C(c1ccc(Br)s1)C(C#N)=C(N)O2` (centres undefined) was run?
Answer: The HER2 level % of control was 124%.

Question: Which HER2 level % of control does the source give for `C=CCn1c(N)c(C(=O)OCC(C)C)c2nc3ccccc3nc21` here?
Answer: Its HER2 level % of control is 86%.

Question: With `CC1CCC(NS(=O)(=O)c2ccc3c(c2)n(C)c(=O)c(=O)n3C)CC1` (centres undefined) as the molecule, how does the HER2 level % of control read?
Answer: Its HER2 level % of control is 76.3%.

Question: `CCOC(=O)c1sc2nc(CSCC(=O)OCc3ccc(C(=O)OC)o3)[nH]c(=O)c2c1C` was tested. Which HER2 level % of control did it give?
Answer: The HER2 level % of control was 60.2%.

Question: `CC(C)(C)n1nnnc1C(c1ccc2ncccc2c1)N1CCSCC1` (centres undefined) was tested. Which HER2 level % of control did it give?
Answer: Its HER2 level % of control is 92.2%.

Question: With `CCCCn1c(SCC(=O)NCC2CCCO2)nc2ccc(N3CCOCC3)cc2c1=O` (centres undefined) as the molecule, how does the HER2 level % of control read?
Answer: Its HER2 level % of control is 92.5%.

Question: How did the HER2 level % of control turn out when `S=C1SCN(CCN2CCOCC2)CN1Cc1ccccc1` was run?
Answer: Its HER2 level % of control is 3.88% (active).

Question: For `O=C(NCc1ccco1)C1CCCN(S(=O)(=O)c2cnc[nH]2)C1` (centres undefined), which HER2 level % of control is on record?
Answer: Its HER2 level % of control is 105%.

Question: Which HER2 level % of control does the source give for `CCc1nc2ccccc2n(CCOCCOCCn2c(=O)c(CC)nc3ccccc32)c1=O` here?
Answer: Its HER2 level % of control is 91.8%.

Question: With `Cc1nc(-c2ccc(NC(=O)c3cccs3)cc2)cs1` as the molecule, how does the HER2 level % of control read?
Answer: Its HER2 level % of control is 103%.

Question: For `COc1cc(C2C(C(=O)Nc3ccccc3OC)=C(C)Nc3ncnn32)ccc1O` (centres undefined), which HER2 level % of control is on record?
Answer: The HER2 level % of control was 106%.

Question: With `COCCCNC(=O)CCc1nc2cccnc2n1Cc1ccc(OC)cc1` as the molecule, how does the HER2 level % of control read?
Answer: Its HER2 level % of control is 96.5%.

Question: Which HER2 level % of control does the source give for `Nc1cc(=O)nc(SCc2ccccc2)n1Cc1ccco1` here?
Answer: The HER2 level % of control was 77%.

Question: How did the HER2 level % of control turn out when `O=C(N1CCOCC1)N1CCOCC1` was run?
Answer: Its HER2 level % of control is 112%.

Question: Which HER2 level % of control does the source give for `CC(C)Cc1nc(N2CCOCC2)c(C#N)c2c1CCC2` here?
Answer: Its HER2 level % of control is 106%.

Question: With `Cc1nc2cc(-c3ccc(F)cc3)nn2c(N2CCOCC2)c1C` as the molecule, how does the HER2 level % of control read?
Answer: The HER2 level % of control was 49.6%.

Question: How did the HER2 level % of control turn out when `Clc1cccc(Cl)c1Cn1nnc(-c2cccs2)n1` was run?
Answer: Its HER2 level % of control is 89.2%.

Question: With `CCC(=O)c1cc2c(cc1NC(=O)c1cccs1)OCCO2` as the molecule, how does the HER2 level % of control read?
Answer: Its HER2 level % of control is 102%.

Question: With `Cc1ccc(NC(=O)C2CC(c3ccc(F)cc3)=NO2)cc1` (centres undefined) as the molecule, how does the HER2 level % of control read?
Answer: The HER2 level % of control was 127%.

Question: With `CC1CCCC(C)N1C(=O)CN1CCN(c2nc(-c3ccc(F)cc3)cs2)CC1` (centres undefined) as the molecule, how does the HER2 level % of control read?
Answer: Its HER2 level % of control is 90.1%.

Question: Which HER2 level % of control does the source give for `O=C(Nc1cccc(Cl)c1)OCc1ccccn1` here?
Answer: Its HER2 level % of control is 91.3%.

Question: `Cc1c(NC(=O)c2coc(=O)c(Br)c2)c(=O)n(-c2ccccc2)n1C` was tested. Which HER2 level % of control did it give?
Answer: The HER2 level % of control was -15.4% (active).

Question: For `COC(=O)[C@H](Cc1ccccc1)NC(=O)N1CC(C)OC(C)C1` (some centres undefined), which HER2 level % of control is on record?
Answer: The HER2 level % of control was 108%.
